{"source": "PubChem BioAssay AID1722", "about": "(National Center for Advancing Translational Sciences (NCATS), 2009)", "note": "The campaign covered roughly 290,000 compounds. Fewer than 10 were called active. These entries were drawn from the full list. A number with no mark means an inactive call. The call rests on the fitted dose curve."}
{"target": "Pyruvate kinase (Leishmania mexicana) (UniProt Q27686)", "sequence (Q27686 whole entry, looked up)": "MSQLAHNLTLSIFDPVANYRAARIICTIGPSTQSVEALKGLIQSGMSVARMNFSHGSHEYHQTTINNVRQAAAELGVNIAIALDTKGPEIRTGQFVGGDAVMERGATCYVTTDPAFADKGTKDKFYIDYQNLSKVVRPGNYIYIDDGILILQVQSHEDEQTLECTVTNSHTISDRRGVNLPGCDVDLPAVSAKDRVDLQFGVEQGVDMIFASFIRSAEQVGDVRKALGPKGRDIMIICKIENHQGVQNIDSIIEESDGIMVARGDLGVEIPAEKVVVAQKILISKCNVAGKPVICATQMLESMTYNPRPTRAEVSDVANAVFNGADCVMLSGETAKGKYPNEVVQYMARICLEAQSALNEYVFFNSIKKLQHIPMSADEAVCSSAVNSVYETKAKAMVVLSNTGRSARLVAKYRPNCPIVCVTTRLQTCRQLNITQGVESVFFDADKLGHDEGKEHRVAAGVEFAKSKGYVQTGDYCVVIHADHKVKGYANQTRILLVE", "test": "qHTS Assay for Activators of Leishmania Mexicana Pyruvate Kinase (LmPK)", "conditions": "purified LmPK, Kinase-Glo ATP luminescence, 1 h; series mostly up to 57.5 µM; activity change, negative = inhibition: at the top concentration", "description": "NIH Chemical Genomics Center [NCGC] Malcolm Walkinshaw, Hugh Morgan, Linda Gilmore University of Edinburgh, UK MLPCN Grant: 1 R03 MH085697-01 NCGC Assay Overview: Pyruvate kinase (L. Mexicana) (LmPK) enzyme was supplied as a highly purified (>95% pure) sulphate-free preparation from University of Edinburgh, UK and assayed for its ability to generate ATP from ADP using phosphoenolpyruvate (PEP) as a substrate. ATP generation was detected in a coupled reaction by luciferase-mediated luminescence, an ATP-dependent process. Pyruvate kinase substrates, PEP and ADP, were present in the assay at Km and approximately 10-fold below Km respectively. The enzyme was assayed at an intermediate level of activity to screen for both inhibitors and activators.\nNCGC Assay Protocol Summary: Three uL of enzyme mix (kept on ice) in assay buffer (50 mM Imidazole pH7.2, 50 mM KCl, 7 mM MgCl2, 0.01% Tween 20, 0.05% BSA) containing PEP (0.5 mM final concentration) and LmPK (0.1 nM final concentration) was dispensed into white solid bottom 1,536 well microtiter plates. 23 nL of compound were delivered by a pin tool and 1 uL of ADP mix in assay buffer (r.t; 0.1 mM final ADP concentration) was added. Plates were incubated at room temperature for 1 hour. Two uL of detection mix (Kinase-Glo, Promega; at 4 degree Celsius protected from light) was added and luminescence read by a ViewLux (Perkin Elmer) at 1 second exposure/plate. Data were normalized to the uninhibited and AC100 inhibition (no enzyme). To monitor activation, the first column contained a five-fold concentration of LmPK (0.5 nM).", "units": {"activity change, negative = inhibition": "%"}}
{"smiles": "COc1ccc(-c2cn3ccc(C)cc3n2)cc1", "activity change, negative = inhibition": -113}
{"smiles": "Cc1cnc(NC(=O)c2ccccn2)s1", "activity change, negative = inhibition": -94}
{"smiles": "S=c1[nH]nc(-c2cc(-c3ccsc3)n[nH]2)n1-c1ccccc1", "activity change, negative = inhibition": -81.9}
{"smiles": "COc1ccc(C2=Nc3cc(C)ccc3OC2)cc1", "activity change, negative = inhibition": -76}
{"smiles": "NC(=O)Cc1ccc2sc(-c3ccccc3)nc2c1", "activity change, negative = inhibition": -42.1}
{"smiles": "CCc1ccc2nc3sc(C(=O)Nc4nnc(CC)s4)c(N)c3cc2c1", "activity change, negative = inhibition": -45.8}
{"smiles": "COc1cccc(C(=O)Nc2ccc(NC(=O)c3ccco3)cn2)c1", "activity change, negative = inhibition": -34.9}
{"smiles": "Cc1csc(NC(=O)Nc2ccccc2[N+](=O)[O-])n1", "activity change, negative = inhibition": -65.8}
{"smiles": "O=[N+]([O-])c1ccc2nc(-c3ccccn3)[nH]c2c1", "activity change, negative = inhibition": -58.8}
{"smiles": "CCOc1cnc(C(=O)NNC(=O)c2ccccc2Br)o1", "activity change, negative = inhibition": -50.4}
{"smiles": "c1ccc(CN=C2Nc3ccccc3CS2)nc1", "activity change, negative = inhibition": -57}
{"smiles": "C=CCn1c(-c2ccccc2OCC)n[nH]c1=S", "activity change, negative = inhibition": -41.6}
{"smiles": "COc1ccc(C(=O)Nc2ccccc2C(=O)N/N=C/c2ccc(O)c(OC)c2)cc1", "activity change, negative = inhibition": -34}
{"smiles": "CCOc1ccc(C(=O)Nc2cccc(SC)c2)cc1", "activity change, negative = inhibition": -31.6}
{"smiles": "O=C(Nc1ccc2c(c1)OCCO2)c1cnccn1", "activity change, negative = inhibition": -44.4}
{"smiles": "C=CCNC(=S)N1CCN(CCN=Cc2c(C)[nH]n(-c3ccc([N+](=O)[O-])cc3)c2=O)CC1", "activity change, negative = inhibition": -30.9}
{"smiles": "Cc1ccc(-n2[nH]c(C)c(/C=N/N3C(=O)c4cccc5cccc(c45)C3=O)c2=O)cc1", "activity change, negative = inhibition": -54.4}
{"smiles": "Cc1ccc(C)c2c1cc(C)c1nnc(SCC(=O)Nc3cccc(C(=O)O)c3)n12", "activity change, negative = inhibition": -45.6}
{"smiles": "Cc1ccc(NCc2n[nH]c(=S)n2-c2ccccc2)cc1Cl", "activity change, negative = inhibition": -35.2}
{"smiles": "COc1cccc(/C=N\\NC(=O)C2=NNC(=O)C2C)c1O", "note": "(centres undefined)", "activity change, negative = inhibition": -55.1}
{"smiles": "S=c1[nH]nc(-c2cccs2)n1/N=C/c1cccs1", "activity change, negative = inhibition": -48.2}
{"smiles": "CSC1=N/C(=C\\C=C\\c2cccs2)C(=O)S1", "activity change, negative = inhibition": -31.2}
{"smiles": "O=C(Nc1ccccc1)c1ccc2c(c1)OCO2", "activity change, negative = inhibition": -118}
{"smiles": "CCc1cc(-c2n[nH]c(=S)n2CC(C)C)cs1", "activity change, negative = inhibition": -52.8}
{"smiles": "Cc1[nH]n(-c2ccc([N+](=O)[O-])cc2)c(=O)c1C=NCCN1CCN(C(=O)c2ccccc2F)CC1", "activity change, negative = inhibition": -37.8}
{"smiles": "Cc1cc(C(=O)N/N=C/c2ccc(N3CCOCC3)cc2)c(C)o1", "activity change, negative = inhibition": -42.8}
{"smiles": "O=C(Nc1nc2ccccc2s1)c1ccc2c(c1)OCO2", "activity change, negative = inhibition": -54.6}
{"smiles": "O=C(Nc1ccccc1)Nc1ccccc1C(=O)NCc1ccco1", "activity change, negative = inhibition": -33.9}
{"smiles": "Cn1cccc1C(=O)Nc1nccs1", "activity change, negative = inhibition": -33.8}
{"smiles": "O=c1c2ccccc2ncn1/N=C/c1ccccc1", "activity change, negative = inhibition": -48.7}
{"smiles": "C=CCn1c(C)cc(C2=NNC(=NCC)SC2)c1C", "activity change, negative = inhibition": -68.3}
{"smiles": "c1c2c(cc3sc(N4CCCCC4)nc13)OCCO2", "activity change, negative = inhibition": -74.2}
{"smiles": "O=C1/C(=C/c2cccs2)CCc2ccccc21", "activity change, negative = inhibition": -43.3}
{"smiles": "Clc1ccc(-c2cc(-c3ccccn3)on2)c(Cl)c1", "activity change, negative = inhibition": -73.3}
{"smiles": "O=C1CSC(=S)N1/N=C/c1ccc(O)c([N+](=O)[O-])c1", "activity change, negative = inhibition": -84.3}
{"smiles": "COc1ccc(OC)c(-n2c(-c3ccn[nH]3)n[nH]c2=S)c1", "activity change, negative = inhibition": -85.1}
{"smiles": "CCn1c(CSCc2c(Cl)cccc2Cl)n[nH]c1=S", "activity change, negative = inhibition": -65.2}
{"smiles": "O=C(/C=C/c1ccc2c(c1)OCCO2)c1ccc(O)cc1", "activity change, negative = inhibition": -47.4}
{"smiles": "Cc1ccc(F)c(NC(=O)CCc2ccccc2)c1", "activity change, negative = inhibition": -37.4}
{"smiles": "COc1ccc(C(=O)/C=C/Nc2ccccn2)cc1", "activity change, negative = inhibition": -139}
{"smiles": "Cn1cc([N+](=O)[O-])c(C(=O)Nc2ccc3c(c2)OCCO3)n1", "activity change, negative = inhibition": -65.4}
{"smiles": "c1ccc2[nH]c(-c3nc4ccccc4[nH]3)nc2c1", "activity change, negative = inhibition": -96.3}
{"smiles": "CC(=O)Oc1ccccc1C(=O)Nc1ncc([N+](=O)[O-])s1", "activity change, negative = inhibition": -111}
{"smiles": "O=C(c1ccc(F)cc1)n1c(=S)nc2ccccn21", "activity change, negative = inhibition": -69}
{"smiles": "C/C(=N\\NC(=O)CC(C)C)c1c(C(F)(F)F)[nH]n(-c2nc3ccccc3s2)c1=O", "activity change, negative = inhibition": -46.7}
{"smiles": "c1ccc(-c2noc(-c3cccs3)n2)nc1", "activity change, negative = inhibition": -91.2}
{"smiles": "Cc1ccc(-c2nc3ccccc3[nH]2)cc1N", "activity change, negative = inhibition": -117}
{"smiles": "CCCCC(CC(C)O)c1n[nH]c(=S)n1-c1ccccc1", "note": "(centres undefined)", "activity change, negative = inhibition": -46.5}
{"smiles": "COc1ccc(C(=O)Nc2ccc(F)cc2F)cc1", "activity change, negative = inhibition": -69.4}
{"smiles": "Nc1ncc(-c2cc3ccccc3oc2=O)s1", "activity change, negative = inhibition": -79.1}
{"smiles": "CN(C)CCCSc1ccccc1NC(=O)/C=C/c1ccccc1", "activity change, negative = inhibition": -37.6}
{"smiles": "COc1ccccc1-n1c(-c2cc(-c3ccco3)[nH]n2)n[nH]c1=S", "activity change, negative = inhibition": -95.6}
{"smiles": "COCn1c(COc2ccccc2)nc2ccccc21", "activity change, negative = inhibition": -56.9}
{"smiles": "N/C(=N\\OC(=O)CCC1CCCCC1)c1ccccn1", "activity change, negative = inhibition": -55.1}
{"smiles": "CCCc1cc(-c2n[nH]c(=S)n2Cc2ccccc2)cs1", "activity change, negative = inhibition": -51.6}
{"smiles": "O=C(OC1CCOC1=O)c1ccc(-c2nc3ccccc3s2)s1", "note": "(centres undefined)", "activity change, negative = inhibition": -56.5}
{"smiles": "COc1cccc(C(=O)c2cc3ccc(O)cc3oc2=O)c1", "activity change, negative = inhibition": -88.8}
{"smiles": "COc1cccc(-c2nc3cc(C)ccc3o2)c1", "activity change, negative = inhibition": -62.9}
{"smiles": "C=CCn1c(-c2ccc3[nH]c(C)c(C)c3c2)n[nH]c1=S", "activity change, negative = inhibition": -41.6}
